High-throughput results from PubChem.
D1 ag = Allosteric Agonists of the Human D1 Dopamine Receptor: qHTS; D(1A) dopamine receptor (Homo sapiens), P21728; HEK293 T-REx D1 cells, calcium flux, agonist mode; activation, % at 2 µM; 360,000 tested, 1% active; in the data active means activation above about 30%; further: 0% is about no effect
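Inducible HEK293 T-REx D1 cells, force-coupled to calcium signalling, were plated at 4000 cells/well with tetracycline and held overnight at 30 C. After no-wash calcium dye loading, compound-evoked calcium rise over 180 s flagged agonists.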
USP1 inh = Inhibitors of USP1/UAF1: Primary Screen | Ubiquitin carboxyl-terminal hydrolase 1 (Homo sapiens), O94782 | recombinant USP1/UAF1, Ub-Rhodamine cleavage fluorescence | Potency, µM (doses to about 57.1 µM), for inactives: at the highest dose activity change, negative = inhibition, hits mostly inhibitors | 390,000 tested, 0.23% active; further: potency means the concentration at half of the fitted maximal effect; on the % scale 0 is the no-effect control and ±100 the full control effect; nearly all actives have a fitted effect of over 60% in size
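1 nM enzyme complex + cpd, 15 min RT; start with Ub-Rho 150nM final; kinetic fluorescence ex 480/em 540, 6 reads q60 s. Buffer 50mM HEPES pH 7.8, 0.5mM EDTA, 0.1 mg/ml BSA, 1mM TCEP, 0.01% Tween-20.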
D1 antagonist = Antagonist of Human D 1 Dopamine Receptor: qHTS. 360,000 tested, 3.2% active. HEK293 TREx D1 cells, calcium flux, dopamine EC80; stronger effect = lower value. D(1A) dopamine receptor (Homo sapiens), P21728. AID 504652, 2011. activity change, negative = inhibition, % at 10 µM; in the data active means activity change below about -30%; further: on the % scale 0 is the no-effect control and ±100 the full control effect
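Cells carrying a force-coupled, tetracycline-inducible human D1 receptor report calcium flux. Each well gets a 10 s baseline, compound with 180 s monitoring, then an EC80 dopamine stimulus with a second 180 s kinetic read.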
TRHR enhancer-1 = qHTS for Small Molecule Agonists and Allosteric Enhancers of Human TRH Receptor: Primary Screen for Enhancers; Thyrotropin-releasing hormone receptor (Homo sapiens), P34981; TRHR cells, fluo-8 calcium fluorescence, EC20 TRH enhancement; enhancement, % at 2 µM; 360,000 tested, 0.66% active; AID 493056, 2011; in the data active means enhancement above about 30%; further: 0% is about no effect
Target sequence (P34981 whole entry, looked up): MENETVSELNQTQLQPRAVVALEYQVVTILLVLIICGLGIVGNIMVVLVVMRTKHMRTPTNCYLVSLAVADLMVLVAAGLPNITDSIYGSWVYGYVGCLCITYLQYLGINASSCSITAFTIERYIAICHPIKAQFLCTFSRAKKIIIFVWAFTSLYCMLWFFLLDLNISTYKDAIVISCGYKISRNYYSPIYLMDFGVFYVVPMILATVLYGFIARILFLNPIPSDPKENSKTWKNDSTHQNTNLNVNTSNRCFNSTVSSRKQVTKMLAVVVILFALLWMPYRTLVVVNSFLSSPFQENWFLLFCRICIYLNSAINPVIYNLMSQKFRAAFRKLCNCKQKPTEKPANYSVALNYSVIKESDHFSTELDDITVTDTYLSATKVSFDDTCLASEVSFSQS
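TRHR-expressing cells loaded with fluo-8 calcium dye were read kinetically (ex 480/em 530) during compound addition, then stimulated with an EC20 of TRH (10 nM final). Enhancement of the Gq-mediated intracellular calcium response was scored.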
TRHR agonist-1 = qHTS for Small Molecule Agonists and Allosteric Enhancers of Human TRH Receptor: Primary Screen for Agonists | TRHR cells, calcium flux fluo-8, FDSS agonist mode | activation, % at 2 µM | 360,000 tested, 0.18% active | AID 493084, 2011; in the data active means activation above about 30%; further: 0% is about no effect
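Read-out: compound-evoked intracellular calcium rise in TRHR cells, fluo-8 dye, kinetic FDSS fluorescence at 1 s/cycle following a 10-cycle baseline. Cells cultured overnight before dye loading (30 min–1.5 h, RT).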
D1 PAM = Potentiators of Human D1 Dopamine Receptor: qHTS. D(1A) dopamine receptor (Homo sapiens), P21728. 360,000 tested, 0.036% active. AID 504651, 2011. potentiation, % at 10 µM. HEK293 TREx D1 cells, calcium flux, dopamine EC20 potentiation; in the data active means potentiation above about 30%; further: 0% is about no effect
TRHR enhancer-2 = qHTS for Small Molecule Agonists and Allosteric Enhancers of Human TRH Receptor: Confirmation Screen for Enhancers; shares compounds with TRHR enhancer-1; TRH receptor cell assay, enhancer confirmation qHTS; activity change, negative = inhibition, % at 46.1 µM; 970 tested, under 10 active; AID 493076, 2011;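 further: compound effect scored on response to added TRH at EC20 of 10 nM; 0% is about no effect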
TRHR agonist-2 = qHTS for Small Molecule Agonists and Allosteric Enhancers of Human TRH Receptor: Confirmation Screen for Agonists | Potency, µM (doses to about 46.1 µM), for inactives: at the top dose activation, most hits filed as activators | shares compounds with TRHR enhancer-1 | AID 493078, 2011 | TRHR-expressing cells, agonist activation read-out | 970 tested, 8% active; further: potency means the concentration at half of the fitted maximal effect; 0% is about no effect; nearly all actives have a fitted effect of over 75% in size
An asterisk follows results filed as active; ? = inconclusive; . = no result shown; ! = a repeat was not active. Shown are actives, neighbours in structure and some others; about 4.4% of the full set was active somewhere. Unless noted, the call rests on the fitted dose curve; in most records, active means well fitted curve in the direction sought with a large enough effect; inconclusive means small, poorly fitted or top-dose-only effect, or another doubt; inactive means no such curve, though single readings can be large; an effect the other way counts as inactive or inconclusive.

SMILES | D1 ag | USP1 inh | D1 antagonist | TRHR enhancer-1 | TRHR agonist-1 | D1 PAM | TRHR enhancer-2 | TRHR agonist-2
CCOc1ccc2nc(N3CCCC(C(=O)Nc4ccc(Br)c(C)c4)C3)sc2c1 (configuration not stated) | 0 | -20% | -16 | 1 | 3 | -3 | . | .
Cn1c(SCC(=O)NCc2cccs2)nnc1-c1cccs1 | 1 | -8% | 1 | 0 | 0 | -6 | . | .
CCOc1ccccc1N(CC(=O)N1CCOCC1)S(=O)(=O)c1ccc(SC)cc1 | 2 | -6% | 20 | -3 | 92* | -1 | -7 | 2.1µM*
Cc1nc(N2CCOCC2)nc(OC(C)C)c1[N+](=O)[O-] | 3 | -10% | -2 | 58* | 0 | -10 | 1 | 2%
COc1ccccc1N1CCN(C(=O)CSc2nc3ccccc3nc2N2CCCCC2)CC1 | 4 | -23% | 20 | -1 | 0 | 8 | . | .
CC(=O)Nc1ccc(S(=O)(=O)NC2(C(F)(F)F)C(=O)Nc3c2c(=O)[nH]c(=O)n3-c2cccc(Cl)c2)cc1 (configuration not stated) | 0 | -21% | 4 | -2 | 0 | -2 | . | .
Cc1c(-n2cc(C(=O)c3ccccc3O)cc(C#N)c2=O)c(=O)n(-c2ccccc2)n1C | 36* | -20% | -6 | -2 | 42* | -12 | -8 | ?
CN1C(=O)c2cccc3c(S(=O)(=O)Nc4cccc(C(=O)O)c4)ccc1c23 | 0 | -6% | -17 | -8 | 0 | -2 | . | .
O=C(c1ccc2c(c1)CCN2S(=O)(=O)c1ccc(Cl)cc1)N1CCN(c2ccccc2)CC1 | -1 | -18% | 7 | -3 | -1 | 1 | . | .
CS/C(=C\[N+](=O)[O-])Nc1ccc(OC(F)(F)F)cc1 | 6 | -25% | -9 | 43* | 1 | -1 | -3 | ?
COc1ccc(OC)c(CCNC(=O)CCCc2nnc3n(C)c(=O)c4sccc4n23)c1 | -4 | 1% | 0 | 56*! | 1 | -4 | 4 | -1%
COc1cccc2c(=O)c3ccoc3n(C)c12 | -5 | -29% | 2 | 42* | -1 | 2 | -5 | 2%
CCOC1=C/C(=C/c2c(N)n3nc(CC(=O)N4CCCCC4)sc3nc2=O)C=CC1=O | 17 | 37% | 16 | 14 | 61* | 2 | 13 | 16µM*
Cc1ccc(S(=O)(=O)N2CCC[C@H]2C(=O)OCc2nc3ccccc3s2)cc1 | . | -6% | . | . | . | . | . | .
COc1cccc(NC(=O)C2CC(=O)N(c3ccc(Br)cc3)C2)c1 (configuration not stated) | 2 | -25% | 10 | -9 | 0 | 1 | . | .
O=C(Oc1ccc(C(=S)N2CCOCC2)cc1)c1ccc([N+](=O)[O-])cc1[N+](=O)[O-] | -1 | -16% | -2 | 0 | 1 | -5 | . | .
O=C(c1cn(CC(=O)N2CCCCC2)c2ccccc12)C1CC1 | 0 | -16% | 5 | 51* | 0 | 0 | -2 | -1%
CCCN1C(=O)c2ccccc2NC1c1ccc(Cl)c(Cl)c1 (configuration not stated) | 2 | -24% | -2 | 74* | -1 | -3 | -13 | -1%
Cc1c(O)ccc2cc(S(=O)(=O)c3ccccc3)c(=O)oc12 | 32* | -16% | -2 | 2 | 37* | 1 | 1 | 23µM*
CN(Cc1ccccc1)C(=O)C1CCN(S(=O)(=O)c2ccc3c(c2)oc(=O)n3C)CC1 | -1 | -25% | 6 | -8 | -1 | 3 | . | .
CS(=O)(=O)c1cccc(-c2csc(N3CCC(C(N)=O)CC3)n2)c1 | 3 | . | 7 | 48*! | 0 | -8 | 4 | 7%
Cc1ccc(-n2nc(C)c(C(=O)NCCCN3CCN(c4cccc(Cl)c4)CC3)c2-n2cccc2)cc1 | 3 | 3% | -1 | 10 | 1 | -1 | . | .
O=C(Cc1ccccc1)N1CCN(c2ccccc2F)CC1 | 1 | -12% | -18 | 48* | -1 | 17 | -5 | 2%
COc1ccc(NC(=O)c2ccc3nc(C)sc3c2)cc1 | 3 | 0% | -17 | 57* | 0 | -3 | 1 | 2%
O=C(c1ccc(F)cc1)n1nc(-c2cccnc2)nc1NCc1ccc(F)cc1 | 5 | -31% | -11 | -6 | 1 | -1 | . | .
SMILES | D1 ag | USP1 inh | D1 antagonist | TRHR enhancer-1 | TRHR agonist-1 | D1 PAM | TRHR enhancer-2 | TRHR agonist-2
COc1cc(CNCCc2ccccc2)ccc1OCc1ccc(Cl)nc1 | 17 | 10% | -9 | -9 | 1 | -2 | . | .
COc1ccc(Oc2nccc(OC)c2C#N)cc1 | 3 | ? | -17 | 43* | 0 | -3 | -4 | -1%
COc1ccc(C2CC(=O)c3cc(-c4nc(-c5cccc([N+](=O)[O-])c5)cs4)c(=O)n(-c4ccccc4C)c3C2)cc1 (configuration not stated) | 0 | -11% | 12 | 16 | -1 | -1 | . | .
CN(CC(=O)Nc1cccc(F)c1)C(=O)c1cccc(S(=O)(=O)N2CCN(c3ccccc3)CC2)c1 | 3 | -18% | -5 | -3 | 0 | -3 | . | .
Cc1cc(SCC(=O)N2CCN(C(=O)c3ccco3)CC2)c(C)cc1Br | 13 | -15% | -15 | -9 | 0 | -6 | . | .
O=C(Nc1ccc(S(=O)(=O)Nc2nccc(C3Cc4ccccc4C(=O)O3)n2)cc1)c1ccccc1 (configuration not stated) | -2 | -9% | -4 | 43* | 0 | -3 | -5 | 1%
O=C(Nc1cccc([N+](=O)[O-])c1)c1cccc(C(=O)Nc2cccc([N+](=O)[O-])c2)c1 | 19 | 0% | -19 | 14 | -1 | -1 | . | .
Cc1ccc(C)c(NC(=O)Cn2c(=O)n(-c3ccccc3C)c(=O)c3c2c2cc(C)ccc2n3C)c1 | 4 | -6% | -6 | 11 | -1 | -2 | . | .
COc1ccc(C(C)(C)C)cc1NC(=O)c1ccc[n+]([O-])c1 | -1 | -22% | 5 | 53* | 1 | -5 | 8 | 1%
O=C(NN=C1CCCC1)NC1CCCCC1 | 3 | -16% | 7 | 3 | 1 | 1 | . | .
